Source: PubChem
JMJD2A Tudor – JMJD2A Tudor domain (human) inhibition. O75164. AlphaScreen JMJD2A-Tudor / H3K4me3 peptide binding. Potency, µM (doses to about 114 µM), usual class: inhibitors. 390,000 tested, 4.4% active; further: nearly all actives have a fitted effect of over 50% in size
HP1b binding inh – inhibitors of HP1-beta chromodomain binding to methylated histone tails. P83916. AlphaScreen HP1-beta / biotin-H3K9me3 peptide binding. Potency, µM (highest dose often 114 µM), actives largely listed as inhibitors. 390,000 tested, 0.56% active; further: nearly all actives have a fitted effect of over 70% in size
Target sequence (P83916 whole entry, looked up): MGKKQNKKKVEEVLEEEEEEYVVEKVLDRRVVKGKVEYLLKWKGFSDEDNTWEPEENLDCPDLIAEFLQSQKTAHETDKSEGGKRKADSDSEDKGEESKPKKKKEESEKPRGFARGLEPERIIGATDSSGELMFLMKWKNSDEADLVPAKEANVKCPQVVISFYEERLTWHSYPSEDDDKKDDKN
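HP1-beta protein (50 nM final) preincubated 30 min at room temperature with biotinylated H3(1-18)K9me3 peptide (50 nM) in PBS pH 7.4, 0.01% Tween-20, then compound added for 30 min. AlphaScreen streptavidin donor/nickel chelate acceptor beads (10 ug/mL final), 30 min dark, luminescence read.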
BAZ2B inh – blocks human BAZ2B; Q9UIF8; AlphaScreen BAZ2B-H3K14Ac peptide displacement; Potency, µM (doses to about 114 µM), actives largely listed as inhibitors; 360,000 tested, 4.4% active; further: nearly all actives have a fitted effect of over 60% in size
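Complex of BAZ2B and biotin-H3K14Ac (50 nM apiece) forms over 30 min at RT, then faces library compounds up to 110 uM for another 30 min; AlphaScreen beads added, 20 min dark incubation, luminescence read.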
L3MBTL1 block – inhibitors of human L3MBTL1; AlphaScreen L3MBTL1–H3K9me1 peptide binding; Potency, µM (titrated, usually from 57.1 µM), usual class: inhibitors; 230,000 tested, 0.66% active; further: nearly all actives have a fitted effect of over 60% in size
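Displacement of a biotinylated histone H3(1-15) peptide monomethylated at Lys9 (75 nM) from L3MBTL1 (50 nM) was measured by AlphaScreen after a 30 min room-temperature compound incubation; cefsulodin titration served as intraplate control.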
KDM4E inh – blocks human JMJD2E demethylase activity | JMJD2E catalytic domain, FDH-coupled NADH fluorescence (FDH is formaldehyde dehydrogenase) | Potency, µM (doses to about 57.1 µM), usual class: inhibitors | 230,000 tested, 1.6% active; active means well fitted inhibition curve with a large enough effect, not every such curve was filed as active; inconclusive means small, poorly fitted or top-dose-only effect, or another doubt; inactive means no such curve, though single readings can be large or run the other way; further: nearly all actives have a fitted effect of over 50% in size
PI5P4Ka inh – PI5P4K alpha (human) kinase inhibition; 330,000 tested, 1.2% active; AID 652105; P48426; PI5P4Kalpha enzyme, ADP-Glo luminescence, 60 min; active compounds read low; max response, %; active means max response of -50% or lower; inconclusive means between -30% and -50%; inactive means -30% or higher; further: value at the top dose of about 77 µM
Target sequence (P48426 whole entry, looked up): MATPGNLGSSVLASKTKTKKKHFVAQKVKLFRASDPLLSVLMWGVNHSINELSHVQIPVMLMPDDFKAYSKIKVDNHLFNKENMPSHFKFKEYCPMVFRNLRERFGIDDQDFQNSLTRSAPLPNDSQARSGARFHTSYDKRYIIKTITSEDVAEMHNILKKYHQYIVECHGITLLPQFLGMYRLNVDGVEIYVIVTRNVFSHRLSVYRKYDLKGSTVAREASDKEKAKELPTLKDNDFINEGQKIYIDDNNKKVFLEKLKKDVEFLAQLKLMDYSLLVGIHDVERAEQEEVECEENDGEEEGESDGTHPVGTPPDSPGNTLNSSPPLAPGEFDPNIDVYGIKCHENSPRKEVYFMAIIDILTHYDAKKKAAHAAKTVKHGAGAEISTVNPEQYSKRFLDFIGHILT
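qHTS, 1536-well: enzyme/substrate mix, compound by pin tool, 5 microM ATP final; RT 60 min; ADP-Glo reagents 1 (45 min) then 2 (30 min); luminescence.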
Large screens that a line does not name were inactive. An excerpt weighted towards active compounds, which were near 5.7% of everything screened. Unless noted, the call rests on the fitted dose curve; in most records, active means well fitted inhibition curve with a large enough effect; inconclusive means small, poorly fitted or top-dose-only effect; inactive means no such curve, though single readings can be large or run the other way.

CC(C)(C)NC(=O)C(=O)NNC(=O)c1ccco1	BAZ2B inh 56µM
CCOC(=O)c1[nH]c(C)c(C(=O)N2CCc3c([nH]c4ccccc34)C2c2ccccn2)c1C (configuration not stated)	JMJD2A Tudor inconclusive, BAZ2B inh 50µM, L3MBTL1 block inconclusive
COc1ccc(C(=O)CSc2ncn[nH]2)cc1OC	JMJD2A Tudor 40µM, KDM4E inh inconclusive
Cc1ccc(NS(=O)(=O)N(C)C)cc1	none
Cc1ccc(C)c(-n2c(SCC(=O)N3CCCC3)nnc2-c2ccccn2)c1	JMJD2A Tudor inconclusive, BAZ2B inh 31.6µM
Cc1c(CCC(=O)O)c(=O)oc2c(C)c3occ(-c4ccc(Br)cc4)c3cc12	JMJD2A Tudor inconclusive, HP1b binding inh inconclusive, BAZ2B inh 56µM (no result: L3MBTL1 block, KDM4E inh)
Cc1cccc(CNC(=O)CCCN2C(=O)COc3ccc(C)cc32)c1	none (no result: L3MBTL1 block, KDM4E inh, PI5P4Ka inh)
S=c1[nH]nc(-c2ccccc2)n1/N=C/c1cccc(Cl)c1	JMJD2A Tudor 71µM (no result: KDM4E inh)
CC(C)(C)OC(=O)NCCCCCNC(=O)c1[nH]cnc1C(=O)NC1CCN(C(=O)OC(C)(C)C)CC1	none (no result: KDM4E inh)
Clc1ccc(CN2CCC(Cc3ccccc3)CC2)cc1	JMJD2A Tudor 20µM, HP1b binding inh inconclusive, BAZ2B inh 32µM
CC(=O)N1CCN(c2ccc(NS(=O)(=O)c3ccc4c(c3)CC(=O)N4)cc2)CC1	JMJD2A Tudor 126µM (no result: HP1b binding inh, BAZ2B inh, L3MBTL1 block, KDM4E inh, PI5P4Ka inh)
COc1ccc(N2CCN(C(=O)c3cccc(NS(=O)(=O)c4cccc(F)c4)c3)CC2)cc1	BAZ2B inh 40µM (no result: L3MBTL1 block, KDM4E inh)
CCN(CC)C(=O)CSc1nnc(-c2ccccn2)n1-c1ccccc1OC	JMJD2A Tudor inconclusive, BAZ2B inh 89.1µM (no result: L3MBTL1 block)
CC1CC(C)CN(CCOc2ccc(Br)cc2)C1 (configuration not stated)	JMJD2A Tudor 28µM, HP1b binding inh inconclusive, BAZ2B inh inconclusive, KDM4E inh inconclusive
Oc1c(Br)cc(/C=N/n2c(-c3ccccc3)n[nH]c2=S)c(Br)c1O	BAZ2B inh 1.78µM, L3MBTL1 block 0.794µM (no result: JMJD2A Tudor, HP1b binding inh, KDM4E inh, PI5P4Ka inh)
COc1ccc(-c2ccc(OC)c(C3C4C=CCCC4(C)C(=O)N3Cc3ccccc3)c2)cc1 (configuration not stated)	none (no result: BAZ2B inh, L3MBTL1 block, KDM4E inh, PI5P4Ka inh)
Nc1nnc(CC(=O)N/N=C/c2cccc([N+](=O)[O-])c2)s1	none
COc1ccc(C(=O)O)cc1S(=O)(=O)N(C)CCc1ccccn1	none
S=C(c1ccc(-c2ccccc2Cl)o1)N1CCCCC1	JMJD2A Tudor inconclusive, HP1b binding inh inconclusive, BAZ2B inh inconclusive, L3MBTL1 block inconclusive
CCC1(CC)SC(N)=NC1=O	none (no result: BAZ2B inh, L3MBTL1 block, KDM4E inh)
COc1ccc(N2CCN(C(C)C(=O)N3CC(C)OC(C)C3)CC2)cc1 (configuration not stated)	JMJD2A Tudor 0.89µM, HP1b binding inh inconclusive, BAZ2B inh 56µM, KDM4E inh 22µM (no result: L3MBTL1 block)
CCn1c2ccccc2c2cc(NC(=O)COC(=O)c3ccc(NC(=O)CC#N)cc3)ccc21	BAZ2B inh inconclusive, L3MBTL1 block 32µM, PI5P4Ka inh inconclusive (no result: KDM4E inh)
CCNc1nc(NCC)nc(N/N=C/c2ccc(O)c(O)c2)n1	BAZ2B inh inconclusive, KDM4E inh 18µM
Cc1c(C(=O)N(C)Cc2ccccc2)sc2nc(-c3ccc(F)cc3)cn12	none (no result: L3MBTL1 block, KDM4E inh, PI5P4Ka inh)
Cc1noc(NS(=O)(=O)c2ccc(NC(=O)CCN3C(=O)c4ccccc4C3=O)cc2)c1C	none
O=C(CCCCCn1c(SCc2ccncc2)nc2ccccc2c1=O)NCc1ccco1	JMJD2A Tudor 25µM, BAZ2B inh 50µM, L3MBTL1 block inconclusive (no result: PI5P4Ka inh)
COc1ccc(CCNC(=O)c2cc(Sc3cccc(Cl)c3)nc3ccccc23)cc1OC	none (no result: L3MBTL1 block, KDM4E inh, PI5P4Ka inh)
COc1ccc(NC(=O)c2cccc(C(=O)Nc3ccc(OC)cc3)n2)cc1	KDM4E inh inconclusive (no result: JMJD2A Tudor, HP1b binding inh, PI5P4Ka inh)
COc1ccccc1-n1cnc2cc(NCc3cccs3)ccc21	JMJD2A Tudor 45µM, HP1b binding inh inconclusive, BAZ2B inh 45µM, KDM4E inh inconclusive (no result: L3MBTL1 block)
CN(C)CCCn1c(NC(=O)C2CCCCC2)nc2ccccc21	none (no result: PI5P4Ka inh)
Fc1ccc(-c2ccc(CNCCSc3nnnn3-c3ccccc3)o2)cc1	JMJD2A Tudor inconclusive, BAZ2B inh 35µM (no result: L3MBTL1 block, KDM4E inh, PI5P4Ka inh)
O=c1c2ccccc2nc(/C=C/c2cccnc2)n1CCc1ccccc1	JMJD2A Tudor 18µM, BAZ2B inh 35µM, KDM4E inh 16µM (no result: L3MBTL1 block)
COc1cc(OC)c(NC(=O)Cc2c(C(=O)O)c(C)cn2C)cc1Cl	BAZ2B inh inconclusive (no result: L3MBTL1 block, KDM4E inh, PI5P4Ka inh)
O=[N+]([O-])c1ccc(Cl)c(/C=N/n2c(-c3ccncc3)n[nH]c2=S)c1	JMJD2A Tudor 3.16µM (no result: L3MBTL1 block)
CCOc1ccc(NC(=O)CN(C)C(=O)c2cn(-c3ccccc3)nc2-c2cccs2)cc1OCC	BAZ2B inh inconclusive (no result: L3MBTL1 block, KDM4E inh)
C[C@H](NC(=O)c1ccco1)C(=O)Nc1nc(-c2ccccn2)cs1	JMJD2A Tudor 45µM (no result: BAZ2B inh, L3MBTL1 block, KDM4E inh)
Cc1ccc(-c2nn(-c3ccccc3)cc2/C=N/n2c(-c3ccncc3)n[nH]c2=S)cc1	JMJD2A Tudor inconclusive
COCCNC(=O)c1ccc2c(=O)n(CCOC)c(SCC(=O)c3c[nH]c4ccccc34)nc2c1	none (no result: L3MBTL1 block, KDM4E inh, PI5P4Ka inh)
CCOCCc1nn2c(=O)cc(COC(=O)CNC(=O)c3cccc(C)c3)nc2s1	none (no result: L3MBTL1 block, KDM4E inh, PI5P4Ka inh)
CCOc1cccc2sc(NC(=O)c3ccc(S(=O)(=O)N4CCCc5ccccc54)cc3)nc12	none (no result: L3MBTL1 block, KDM4E inh, PI5P4Ka inh)
C[C@H](NC(=O)c1ccco1)C(=O)Nc1nnc(SCc2ccccc2)s1	none (no result: BAZ2B inh, KDM4E inh)
CCN(CC)c1ccc(N=C2C=CC(=O)C=C2NC(C)=O)cc1	JMJD2A Tudor 10µM, HP1b binding inh 25.1µM (no result: BAZ2B inh, L3MBTL1 block, KDM4E inh)
O=C(/C=C/c1cccc(Cl)c1)N1CCC(Cc2ccccc2)CC1	none
Cn1cccc1-c1cc(C(=O)N2CCc3c([nH]c4ccccc34)C2c2ccccn2)[nH]n1 (configuration not stated)	JMJD2A Tudor 50µM, HP1b binding inh inconclusive, BAZ2B inh 35µM
COCCn1nnnc1C(c1ccccc1OC)N1CCN(c2ccccc2)CC1 (configuration not stated)	JMJD2A Tudor 45µM
Cc1ccc(/C(O)=C/C(=O)C(=O)NNC(=O)C(O)(c2ccccc2)c2ccccc2)cc1	JMJD2A Tudor inconclusive, BAZ2B inh 50µM (no result: PI5P4Ka inh)
Cc1ccc(CSC2=Nc3ccccc3C3=NC(CCC(=O)NC4CCCCC4)C(=O)N23)cc1 (configuration not stated)	none (no result: L3MBTL1 block, KDM4E inh, PI5P4Ka inh)
COc1ccc(-c2nnc(SC)nc2-c2ccc(OC)c([N+](=O)[O-])c2)cc1[N+](=O)[O-]	JMJD2A Tudor 2.5µM, HP1b binding inh inconclusive (no result: BAZ2B inh, L3MBTL1 block, KDM4E inh)
COc1cc(C(O)c2nc(-c3ccc(N(C)C)cc3)cs2)ccc1F (configuration not stated)	none (no result: JMJD2A Tudor, HP1b binding inh, BAZ2B inh, L3MBTL1 block, KDM4E inh)
